Bioassay records (PubChem BioAssay)
SARS PLpro yeast = qHTS of Yeast-based Assay for SARS-CoV PLP. 330,000 compounds, 0.19% hits. S. cerevisiae expressing SARS-CoV PLpro, growth rescue. Potency, µM (series often up to 32.9 µM), for the others: at the top dose activity, positive = growth rescue, most hits filed as activators; calls by dose curve; further: potency means the concentration at half of the fitted maximal effect; 0% is about no effect; nearly all actives have a fitted effect of over 55% in size
Shiga inhibitor = A qHTS for Small Molecule Inhibitors of Shiga Toxin; Vero cells, Shiga toxin protein synthesis inhibition reporter; inhibition, % at 38.7 µM; 290,000 compounds, 9.2% hits; in the data active means inhibition mostly above about 28%, no sharp cut-off; inactive means mostly below about 43%; further: 0% is about no effect
Pf growth 48h = Primary qHTS for delayed death inhibitors of the malarial parasite plastid, 48 hour incubation | AID 504832, 2011 | Potency, µM (series often up to 28.7 µM), for inactives: at the highest dose activity change, negative = inhibition, actives largely listed as inhibitors | P. falciparum luciferase growth in erythrocytes, 48 h | 310,000 compounds, 5.9% hits; further: potency means the concentration at half of the fitted maximal effect; on the % scale 0 is the no-effect control and ±100 the full control effect
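Here the parasites carry a stable luciferase gene and grow inside erythrocytes in Albumax-based RPMI medium with compound for one erythrocytic cycle. Activity is scored as loss of luminescent signal.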
Pf growth 96h = Primary qHTS for delayed death inhibitors of the malarial parasite plastid, 96 hour incubation; P. falciparum luciferase reporter growth, 96 h; Potency, µM (series often up to 28.7 µM), for inactives: at the top dose activity change, negative = inhibition, usual class: inhibitors; 320,000 compounds, 6.9% hits; further: potency means the concentration at half of the fitted maximal effect; on the % scale 0 is the no-effect control and ±100 the full control effect
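Cell-based qHTS: luciferase-tagged P. falciparum in erythrocytes (2% hematocrit, 0.05% parasitemia final) incubated with compounds for 96 hours, 37 C, 5% CO2; luciferase detection reagent then added and luminescence measured.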
Cycloheximide cs = Cycloheximide Counterscreen for Small Molecule Inhibitors of Shiga Toxin; cell reporter, cycloheximide protein synthesis inhibition counterscreen; max response, %; 300,000 compounds, 12% hits; in the data active means max response mostly above about 13%, no sharp cut-off; inactive means mostly below about 14%; further: read at 38.3 µM for the half of the compounds with a filed dose; 0% is about no effect
NS1 inh = qHTS Assay for Inhibitors of Influenza NS1 Protein Function; 270,000 compounds, 0.4% hits; Potency, µM (top dose mostly 46.1 µM), without a hit: at the top dose activity, positive = more growth; AID 2326, 2010; calls by dose curve; further: potency means the concentration at half of the fitted maximal effect; actives are rising curves; nearly all actives have a fitted effect of over 50% in size
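In this qHTS, NS1 from influenza A is expressed in budding yeast, where it slows growth. Cells are switched from glucose to 2% galactose medium (pH 6.0, -URA), treated with compound, and growth recovery is read at OD600.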
The depositor's hits bear a star; ? = inconclusive; / = not tested or not shown. Rows were chosen to be rich in hits. Some 21% of all compounds tested hit in one or more screens of this group. Unless noted, the call rests on the fitted dose curve; in most records, active means well fitted inhibition curve with a large enough effect; inconclusive means small, poorly fitted or top-dose-only effect, or another doubt; inactive means no such curve, though single readings can be large or run the other way.

SMILES	SARS PLpro yeast	Shiga inhibitor	Pf growth 48h	Pf growth 96h	Cycloheximide cs	NS1 inh
CCC1(c2ccc(OC)cc2)NC(=O)N(C)C1=O (stereo not given)	/	11.8	/	/	-7.5	/
CC(=O)Nc1cccc(NC(=O)C(C)N2c3cccc4cccc(c34)S2(=O)=O)c1 (stereo not given)	-1.8%	10.4	1.9%	0.7%	-3.7	3.1%
CC(=O)Nc1ccc(S(=O)(=O)/N=C2\C(=O)c3ccccc3C([O-])=C2n2cc[n+](-c3ccccn3)c2)cc1	-1.1%	30.9	1.47µM*	4.65µM*	9.3	0.3%
O=C(NC12CC3CC(CC(C3)C1)C2)c1ccc([N+](=O)[O-])o1	-13.8%	14.5	5.22µM*	?	11.0*	-84.2%
O=C(Nc1cccc2cccnc12)OC(Cl)(Cl)Cl	/	25.5	/	/	21.5*	/
COC(=O)c1sccc1NC(=S)N1CCN(c2ccccc2F)CC1	-6.3%	-12.6	23.0%	-7.9%	-1.4	-2.6%
O=C(Cc1ccccc1Cl)NCc1cccnc1	1.4%	/	-9.0%	0.0%	-0.8	4.8%
O=C(Cn1nc(Cl)nc1Cl)c1ccc(F)cc1	-0.8%	-6.8	11.7µM*	?	8.9	9.3%
CCN1CCN(c2ccc(N)cc2C)CC1	0.9%	-6.4	?	?	0.6	-4.2%
O=C(O)C1CCCCC1C(=O)Nc1ccc2c(c1)OCO2 (stereo not given)	-0.2%	-9.2	20.6%	38.8%	-0.8	8.4%
Cc1ccccc1NC(=O)CN(C)S(=O)(=O)c1ccc2c(c1)n(C)c(=O)c(=O)n2C	-0.8%	-3.1	?	10.4µM*	-1.8	11.4%
O=C(NCc1ccc(F)cc1)C1CCCN(c2cnccn2)C1 (stereo not given)	1.1%	-15.7	16.1%	?	-6.9	2.1%
CCOC(=O)N1CCN(C(=O)CN(Cc2ccccc2)S(C)(=O)=O)CC1	1.1%	10.6	-5.9%	244.4%	-1.8	0.6%
CCN(CC)C(=O)Nc1ccccc1C	4.0%	-22.4	/	?	-2.5	4.1%
COC(=O)C1=C(c2ccc(F)cc2OCc2ccccc2)C[C@@H]2CC[C@H]1N2C(=O)NCc1ccco1	0.8%	/	?	?	/	/
CC(C)(C)c1ccc(C(=O)Nc2ccc(N3CCOCC3)cc2)cc1	4.7%	-5.9	/	?	-2.3	-2.8%
CCOc1cc(/C=N/Nc2nc(=O)[nH]nc2C)ccc1O	-0.1%	71.1*	2.33µM*	17.3%	42.8*	/
Fc1ccc(CNC(=S)NC2CCCCCC2)cc1	-2.9%	-16.2	?	0.2%	1.3	-8.4%
N#CN=C1SCCN1Cc1ccc(Cl)nc1	/	2.8	/	/	-6.3	/
CCOC(=O)[C@@H]1[C@H]2COc3ccccc3[C@H]2N2C(=O)N(c3ccc(Cl)cc3)C(=O)[C@]12C	-10.4%	-3.1	13.1µM*	8.28µM*	1.0	-11.9%
O=C(NC(=S)Nc1ccc(N2CCOCC2)cc1)c1ccc2c(c1)OCCO2	5.5%	60.8*	17.1%	26.7%	41.6*	26.2%
Cc1ccc(N2C(=O)C3ON(c4ccccc4)C(CC(C)C)C3C2=O)cc1 (stereo not given)	-1.0%	20.9	13.3%	21.3%	9.3*	1.4%
O=C(COC(=O)CCN=C1NS(=O)(=O)c2ccccc21)NNC(=O)c1ccccc1	2.4%	/	?	8.4%	/	/
O=C(NC(=O)c1ccc(Cl)cc1)Nc1ccc(-c2cnco2)cc1	-1.1%	-8.8	10.3%	0.0%	-1.2	2.1%
Cc1ccc(SCC(=O)NC(=O)NC2CCCC2)c(C)c1	3.0%	/	11.1%	40.1%	/	/
SMILES	SARS PLpro yeast	Shiga inhibitor	Pf growth 48h	Pf growth 96h	Cycloheximide cs	NS1 inh
COc1ccccc1C(=O)Nc1cc2cc(Br)ccc2oc1=O	10.1%	8.1	54.0%	23.9%	-3.8	-4.9%
COc1ccc(/C=N/NC(=O)c2ccncc2)c(OC)c1	-1.8%	19.6	-11.6%	0.0%	4.7	5.5%
Cc1c(NC(=S)SCc2ccccc2)c(=O)n(-c2ccccc2)n1C	2.7%	8.2	27.9%	1.7%	0.1	/
COc1cc2ccccc2cc1C(=O)NCC(c1cccs1)N(C)C (stereo not given)	6.1%	87.3*	163.5%	99.4%	36.8*	/
CC1=C2C(CCS2(=O)=O)CC2(C1)C(=O)OC(C)(C)OC2=O (stereo not given)	2.3%	50.0	8.7%	30.5%	-3.5	3.1%
O=C(Nc1ccc(Cl)cc1)N1CCOCC1	-0.3%	/	73.1%	?	13.7*	-12.9%
O=C(O/N=C1\CCS(=O)(=O)c2sccc21)c1ccc(F)cc1	-1.0%	77.9*	0.2%	64.3%	37.3*	/
CCN1CCN(c2ccc(NC(=O)c3ccc(F)cc3)cc2Cl)CC1	5.1%	43.4*	?	-34.1%	30.1*	/
O=C(Cn1cc(C(=O)c2ccco2)c2ccccc21)NC1CCCCC1	2.2%	-19.7	22.8%	2.0%	-5.5	/
Cc1nn2c(c1-c1ccc(Cl)cc1)N=C(c1ccco1)CC2c1ccccc1 (stereo not given)	-13.9%	16.3	?	16.5µM*	7.8	6.3%
COc1ccc(OC)c(NC(=O)c2nc(-c3ccccc3)oc2C)c1	2.4%	-16.7	15.7%	35.8%	1.0	/
CCCn1c2ccccc2c2nnc(SCc3[nH]c(=O)[nH]c3C(=O)CCCCC(=O)OCC)nc21	15.3%	-5.0	?	10.4µM*	-2.8	-0.8%
CCC(CO)NCc1ccc(-c2ccccc2)cc1 (stereo not given)	3.3%	-7.7	14.2%	3.7µM*	-4.9	-0.1%
CC(=O)N1N=C(c2ccco2)CC1c1cc2ccc(C)cc2nc1Cl (stereo not given)	-0.9%	34.9	-6.2%	0.9%	1.4	4.4%
CC(Sc1nncs1)C(=O)Nc1ccc2c(c1)OCO2 (stereo not given)	-2.5%	15.7	10.5%	19.2%	10.5*	11.6%
COc1ccc2c(=O)c3c(=O)n(Cc4ccco4)c(-c4cc(OC)c(OC)c(OC)c4)nc3oc2c1	-31.6%	14.1	1.85µM*	1.65µM*	1.1	1.7%
CCOc1cc(/C=N/NC(=O)C(=O)N/N=C/c2ccc(O)c(OCC)c2)ccc1O	2.9%	4.0	-0.2%	132.8%	-1.0	18.4%
O=C(NC(=S)Nc1ccc(Cc2ccncc2)cc1)c1ccc(F)cc1	-3.7%	27.4	?	78.6%	18.0*	/
COc1ccc(S(=O)(=O)N2CCCCCC2)cc1C(=O)N1CCN(c2ccccc2O)CC1	0.0%	/	2.33µM*	4.65µM*	/	/
O=C(c1cccs1)c1cn(CC(=O)N2CCc3ccccc3C2)c2ccccc12	4.1%	4.9	?	-3.1%	48.2*	-50.6%
O=C(Nc1nc(-c2ccc(S(=O)(=O)N3CCCCCC3)cc2)cs1)c1cccs1	-8.9%	16.3	?	43.1%	-1.1	9.3%
O=C(NNC(=O)c1ccccc1O)c1cc2ccccc2o1	-15.7%	/	31.9%	168.3%	/	/
O=C(Nc1cccc2cccnc12)c1ccc(F)cc1	/	64.2*	/	/	35.5*	/
O=[N+]([O-])c1ccc2nc(-[n+]3c(-c4ccccc4)cc(-c4ccccc4)cc3-c3ccccc3)[nH]c2c1	-17.1%	-4.3	?	?	-3.3	2.2%
